Test results: PubChem BioAssay AID1159580 (chemical genetic matrix, 2015)
Hit rate of the full screen: of about 5,500 compounds, about 2,000 (36%) were called active. Another 18% or so got no clear call; they are omitted. Rule as the data show it: active = normalized growth mostly below about 0.91 (no sharp cut-off); inconclusive = no clear call, values can overlap the other calls; inactive = mostly above about 0.92. The list shows a part of the results.

Assay: chemical genetic growth profiling, strain panel (AID 1159580);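 also: tested at 20 µM; growth read once vehicle control cultures reached saturation at 30 °C; 1 = growth at the plate median or of vehicle wells; lower values mean less growth of the strain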
Conditions: S. cerevisiae deletion strains, growth OD

Measured: normalized growth

Cc1ccc(NC(=S)NCCO)c(C)c1
inactive: locus YAL013W, strain DEP1, active compounds read low 1 | locus YBR229C, strain ROT2, active compounds read low 0.987 | locus YDL101C, strain DUN1, active compounds read low 1.01 | locus YDR150W, strain NUM1, active compounds read low 1 | locus YEL061C, strain CIN8, active compounds read low 0.99 | locus YGR078C, strain PAC10, active compounds read low 1.01 | locus YHR030C, strain SLT2, active compounds read low 1 | locus YHR087W, strain rtc3, active compounds read low 1.01 | locus YJR043C, strain POL32, active compounds read low 0.997 | locus YJR075W, strain HOC1, active compounds read low 0.978 | locus YLR039C, strain RIC1, active compounds read low 1.01 | locus YLR058C, strain SHM2 (second series), active compounds read low 0.996 | locus YLR085C, strain ARP6, active compounds read low 1 | locus YLR262C, strain YPT6, active compounds read low 1 | locus YML094W, strain GIM5, active compounds read low 1.01 | locus YMR219W, strain ESC1, active compounds read low 1 | locus YMR263W, strain SAP30, active compounds read low 1 | locus YNL128W, strain TEP1, active compounds read low 1 | locus YNL153C, strain GIM3, active compounds read low 1 | locus YNL298W, strain CLA4 (second series), active compounds read low 1.02 | locus YNL322C, strain KRE1, active compounds read low 0.98 | locus YNR030W, strain Alg12, active compounds read low 0.986 | locus YOL006C, strain TOP1, active compounds read low 1.03 | locus YPL055C, strain LGE1, active compounds read low 1.01 | locus YPL241C, strain CIN2, active compounds read low 0.945 | locus YPR135W, strain CTF4, active compounds read low 1.03

CCCCCCCCCCCCCCCC(=O)OC1C(SC)OC(C(NC(=O)C2CC(CCC)CN2C)C(C)Cl)C(O)C1O (stereo not drawn)
inactive: locus YAL021C, strain ccr4, active compounds read low 0.958 | locus YAL026C, strain drs2, active compounds read low 0.976 | locus YAL030W, strain snc1, active compounds read low 0.989 | locus YBL061C, strain skt5, active compounds read low 0.963 | locus YBR009C, strain hhf1, active compounds read low 0.977 | locus YBR023C, strain chs3, active compounds read low 0.984 | locus YBR171W, strain sec66, active compounds read low 0.961 | locus YBR231C, strain swc5, active compounds read low 0.979 | locus YBR279W, strain paf1, active compounds read low 0.981 | locus YCL011C, strain gbp2, active compounds read low 0.978 | locus YCL016C, strain dcc1, active compounds read low 0.982 | locus YCL061C, strain MRC1, active compounds read low 0.98 | locus YCL069W, strain vba3, active compounds read low 0.985 | locus YCR088W, strain abp1, active compounds read low 0.972 | locus YDL005C, strain med2, active compounds read low 0.968 | locus YDL040C, strain nat1, active compounds read low 0.979 | locus YDR001C, strain nth1, active compounds read low 0.974 | locus YDR069C, strain doa4, active compounds read low 0.975 | locus YDR137W, strain rgp1, active compounds read low 1 | locus YDR159W, strain sac3, active compounds read low 0.958 | locus YDR195W, strain ref2 0.964 | locus YDR297W, strain sur2, active compounds read low 0.976 | locus YDR334W, strain swr1, active compounds read low 0.973 | locus YDR335W, strain msn5, active compounds read low 0.978 | locus YDR392W, strain spt3, active compounds read low 0.96 | locus YEL003W, strain gim4, active compounds read low 0.98 | locus YEL037C, strain rad23, active compounds read low 0.979 | locus YEL061C, strain CIN8 (second series), active compounds read low 0.985 | locus YER015W, strain faa2, active compounds read low 0.972 | locus YER016W, strain bim1, active compounds read low 0.976 | locus YER111C, strain swi4, active compounds read low 0.964 | locus YER155C, strain BEM2 (second series), active compounds read low 0.968 | locus YFR010W, strain ubp6, active compounds read low 0.961 | locus YGL167C, strain pmr1, active compounds read low 0.972 | locus YGL173C, strain kem1, active compounds read low 0.975 | locus YGL227W, strain vid30, active compounds read low 0.963 | locus YGL240W, strain doc1, active compounds read low 0.983 | locus YGL253W, strain hxk2, active compounds read low 0.978 | locus YHR013C, strain ard1, active compounds read low 0.98 | locus YHR027C, strain rpn1, active compounds read low 0.985 | locus YHR142W, strain chs7, active compounds read low 0.97 | locus YJL092W, strain hpr5, active compounds read low 0.967 | locus YJL095W, strain BCK1 (second series), active compounds read low 0.99 | locus YJL115W, strain asf1, active compounds read low 0.974 | locus YJL129C, strain trk1, active compounds read low 0.983 | locus YJL154C, strain vps35, active compounds read low 0.963 | locus YJL164C, strain tpk1, active compounds read low 0.986 | locus YJL166W, strain qcr8, active compounds read low 0.988 | locus YJL187C, strain SWE1, active compounds read low 0.982 | locus YKL160W, strain elf1, active compounds read low 0.988 | locus YKR026C, strain gcn3, active compounds read low 0.973 | locus YKR091W, strain srl3, active compounds read low 0.985 | locus YLL001W, strain dnm1, active compounds read low 0.99 | locus YLL026W, active compounds read low 0.974 | locus YLL041C, strain sdh2, active compounds read low 0.978 | locus YLR027C, strain aat2, active compounds read low 0.976 | locus YLR221C, strain rsa3, active compounds read low 0.976 | locus YLR258W, strain gsy2, active compounds read low 0.984 | locus YLR262C, strain YPT6 (second series), active compounds read low 1.02 | locus YLR320W, strain mms22, active compounds read low 0.964 | locus YLR342W, strain FKS1, active compounds read low 0.966 | locus YLR357W, strain rsc2, active compounds read low 0.95 | locus YLR370C, strain arc18, active compounds read low 0.977 | locus YLR384C, strain iki3, active compounds read low 0.955 | locus YML120C, strain ndi1, active compounds read low 0.989 | locus YMR058W, strain fet3, active compounds read low 0.977 | locus YMR125W, strain sto1, active compounds read low 0.971 | locus YMR129W, active compounds read low 0.977 | locus YMR205C, strain PFK2, active compounds read low 0.972 | locus YMR231W, strain pep5, active compounds read low 0.959 | locus YNL071W, strain lat1, active compounds read low 0.993 | locus YNL209W, strain ssb2, active compounds read low 0.985 | locus YNL248C, strain rpa49, active compounds read low 0.979 | locus YNL322C, strain KRE1 (second series), active compounds read low 0.969 | locus YNR049C, strain mso1, active compounds read low 0.972 | locus YOR001W, strain rrp6, active compounds read low 0.981 | locus YOR070C, strain gyp1, active compounds read low 0.972 | locus YOR080W, strain dia2, active compounds read low 0.98 | locus YOR083W, strain WHI5, active compounds read low 0.988 | locus YOR106W, strain vam3, active compounds read low 0.973 | locus YOR265W, strain rbl2, active compounds read low 0.986 | locus YOR270C, strain vph1, active compounds read low 0.998 | locus YOR290C, strain snf2, active compounds read low 0.974 | locus YPL051W, strain arl3, active compounds read low 0.972 | locus YPL078C, strain atp4, active compounds read low 0.976 | locus YPL106C, strain sse1, active compounds read low 0.979 | locus YPL240C, strain hsp82, active compounds read low 0.976
